In PubChem BioAssay:
The source made the active and inactive calls. Unless noted, the rule behind the calls is not given here.

How the values were obtained:
[1] = test system: Wnt5a (protein binding on small-molecule microarray); assay: Wnt5a binders on small-molecule microarray, primary screen, biophysical, 635/667 nm fluorescence (AID 1142); details: 635 nm fluorescence, higher = more signal;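 note: fluorescence read at 667 nm with signal to noise per printed feature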
[2] = cell viability in Huh7 cells, primary screen, cytotoxicity control for HCV replication inhibitor project, CellTiter-Glo luminescence, basal, 48 h (AID 1143); details: Huh7 HCV replicon, higher = more signal, called active from +8 up or from −8 down;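 note: Huh7 hepatoma cells carrying a hepatitis C replication reporter with no stimulus; test concentration not given here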
[3] = P. aeruginosa biofilm formation inhibitors, primary screen, PAO1 strain, BacTiter-Glo luminescence, LB-PBS (AID 1144); details: 12 h, higher = more signal
[4] = CREB reporter modulators without forskolin, primary screen, cell-based, PC12, CRE-LacZ reporter, unstimulated (AID 1145); details: no forskolin, luminescence, 4.5 h, higher = more signal, called active from +8 up or from −8 down
[5] = CREB reporter modulators under forskolin, primary screen, cell-based, PC12, CRE-LacZ reporter, forskolin-stimulated (AID 1146); details: luminescence, 4.5 h, higher = more signal, called active from +8 up or from −8 down;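 note: PC12 cells with 6xCRE LacZ reporter stimulated by forskolin 10 µM; beta-galactosidase reporter signal reflecting CREB driven transcription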
[6] = target: Streptavidin (Streptomyces avidinii) (UniProt P22629); assay: streptavidin binders on small-molecule microarray, primary screen, artefact control for SMM compound annotation, biophysical, 635/667 nm fluorescence (AID 1147); details: streptavidin binding, higher = more signal;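 note: signal reflects streptavidin binding to arrayed compounds as a control protein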
Sequence of Streptavidin (Streptomyces avidinii) (P22629 whole entry, looked up): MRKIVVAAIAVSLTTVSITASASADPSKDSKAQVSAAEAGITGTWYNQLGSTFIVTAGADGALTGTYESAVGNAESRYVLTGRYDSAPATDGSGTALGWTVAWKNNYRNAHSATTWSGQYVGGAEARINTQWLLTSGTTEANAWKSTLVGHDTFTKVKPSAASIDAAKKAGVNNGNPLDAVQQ

[7] = small-molecule binders of probe aInhba, primary screen, biochemical, small-molecule microarray, 635/667 nm fluorescence (AID 1148); details: higher = more signal;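 note: score merges 667nm spot fluorescence with signal-to-noise for antibody binding to printed compounds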
[8] = target: Torsin-1A (Homo sapiens) (UniProt O14656); assay: torsin A binders from cell lysate, primary screen, small-molecule microarray, wild-type, 635/667 nm (AID 1149); details: COS7 hTOR1A-WT lysate, 635 nm fluorescence, higher = more signal
Sequence of Torsin-1A (Homo sapiens) (O14656 whole entry, looked up): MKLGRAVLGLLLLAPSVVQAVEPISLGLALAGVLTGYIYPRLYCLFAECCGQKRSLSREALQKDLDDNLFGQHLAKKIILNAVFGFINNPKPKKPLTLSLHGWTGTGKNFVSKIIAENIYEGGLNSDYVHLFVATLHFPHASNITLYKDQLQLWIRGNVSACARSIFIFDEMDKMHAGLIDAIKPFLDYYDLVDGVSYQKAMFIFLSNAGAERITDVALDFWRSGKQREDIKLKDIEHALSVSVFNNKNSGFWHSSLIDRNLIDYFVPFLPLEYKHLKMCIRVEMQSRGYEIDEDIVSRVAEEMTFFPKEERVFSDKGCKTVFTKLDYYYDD

[9] = target: Torsin-1A (Homo sapiens) (UniProt O14656); assay: small-molecule binders of mutant TOR1A in lysate, primary screen, cell lysate, small-molecule microarray, COS7 lysate, 635/667 nm fluorescence (AID 1150); details: COS7 hTOR1A mutant lysate, 635 nm fluorescence, higher = more signal;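 note: score pools 667 nm emission and signal to noise measuring lysate protein binding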
[10] = test system: Sonic hedgehog protein (Shh); assay: small-molecule binders of Shh protein, primary screen, biochemical, small-molecule microarray, 635/667 nm fluorescence (AID 1151); details: small-molecule microarray binding, 635 nm fluorescence; higher = more signal;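 note: Shh protein binding to compounds spotted on small-molecule microarray slides; score combines spot fluorescence intensity with signal-to-noise across triplicate slides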
[11] = E. coli DRC41 culture turbidity changes, primary screen, E. coli filamentation inducer project, strain DRC41, OD650, 48 h (AID 1152);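 note: E. coli MC1000 strain DRC41 lacking acrAB efflux pump and sulA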; details: E. coli DRC41 (acrAB sulA), higher = more signal, called active from +8 up or from −8 down
[12] = small-molecule binders of probe aLefty1, primary screen, biochemical, small-molecule microarray, 635/667 nm fluorescence (AID 1153); details: higher = more signal;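 note: score merges spot fluorescence with signal-to-noise ratio from the scanned slide images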
[13] = PSAC antagonists in infected red cells, primary screen, cell-based, P. falciparum Indochina, OD700, 1 h (AID 1154); details: P. falciparum Indochina infected RBC osmotic lysis, higher = more signal, called active from +8 up or from −8 down
[14] = PSAC antagonists in infected red cells, primary screen, cell-based, P. falciparum Indochina, OD700, 2 h (AID 1155);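 note: lysis reports solute entry through the parasite surface anion channel PSAC; channel blockers reduce lysis of infected cells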; details: P. falciparum Indochina infected erythrocytes, osmotic lysis OD700; higher = more signal, called active from +8 up or from −8 down
[15] = osmotic lysis modulators in infected erythrocytes, primary screen, PSAC antagonist project, cell-based, P. falciparum Indochina, OD700, 3 h (AID 1156); details: higher = more signal, called active from +8 up or from −8 down
[16] = PSAC antagonists in infected red cells, primary screen, cell-based, P. falciparum Indochina, OD700, 18 h (AID 1157); details: P. falciparum Indochina infected erythrocytes, osmotic lysis OD700, 18 h; higher = more signal, called active from +8 up or from −8 down
[17] = modulators of S6 phosphorylation in cells, primary screen, cell-based, A549, cytoblot, luminescence, serum-stimulated (AID 1158); details: A549 phospho-S6 cytoblot, 5 h, higher = more signal;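 note: serum-stimulated A549 lung adenocarcinoma cells; signal is phosphorylated S6 detected by cytoblot immunostaining with HRP secondary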
[18] = target: NADPH oxidase 2 (Homo sapiens) (UniProt P04839); assay: NOX2-dependent H2O2 signal modulators, primary screen, NOX inhibitor project, cell-based, HEK293-NOX2, PMA-stimulated, Amplex Red fluorescence (AID 1159); details: 45 min, higher = more signal, called active from +8 up or from −8 down; note: test concentration not given here
Sequence of NADPH oxidase 2 (Homo sapiens) (P04839 whole entry, looked up): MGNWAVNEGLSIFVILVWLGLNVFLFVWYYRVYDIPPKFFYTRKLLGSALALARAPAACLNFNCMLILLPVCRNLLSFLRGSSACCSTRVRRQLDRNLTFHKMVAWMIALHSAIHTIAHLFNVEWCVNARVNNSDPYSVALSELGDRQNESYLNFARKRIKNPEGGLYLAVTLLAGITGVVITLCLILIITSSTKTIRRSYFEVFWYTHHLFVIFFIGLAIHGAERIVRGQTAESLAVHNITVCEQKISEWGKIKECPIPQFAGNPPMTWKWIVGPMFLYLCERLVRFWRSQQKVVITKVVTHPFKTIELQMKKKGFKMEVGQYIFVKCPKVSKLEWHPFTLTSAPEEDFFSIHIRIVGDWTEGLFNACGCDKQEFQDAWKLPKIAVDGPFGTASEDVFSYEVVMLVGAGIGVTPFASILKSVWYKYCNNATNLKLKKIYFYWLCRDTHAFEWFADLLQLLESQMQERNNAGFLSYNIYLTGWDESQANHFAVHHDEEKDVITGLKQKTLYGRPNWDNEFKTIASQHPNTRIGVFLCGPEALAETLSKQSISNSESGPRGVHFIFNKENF

[19] = target: NADPH oxidase 4 (Homo sapiens) (UniProt Q9NPH5); assay: NOX4-dependent H2O2 signal modulators, primary screen, NOX inhibitor project, cell-based, HEK293-NOX4, tetracycline-induced, Amplex Red fluorescence (AID 1160); details: 45 min, higher = more signal, called active from +8 up or from −8 down
Sequence of NADPH oxidase 4 (Homo sapiens) (Q9NPH5 whole entry, looked up): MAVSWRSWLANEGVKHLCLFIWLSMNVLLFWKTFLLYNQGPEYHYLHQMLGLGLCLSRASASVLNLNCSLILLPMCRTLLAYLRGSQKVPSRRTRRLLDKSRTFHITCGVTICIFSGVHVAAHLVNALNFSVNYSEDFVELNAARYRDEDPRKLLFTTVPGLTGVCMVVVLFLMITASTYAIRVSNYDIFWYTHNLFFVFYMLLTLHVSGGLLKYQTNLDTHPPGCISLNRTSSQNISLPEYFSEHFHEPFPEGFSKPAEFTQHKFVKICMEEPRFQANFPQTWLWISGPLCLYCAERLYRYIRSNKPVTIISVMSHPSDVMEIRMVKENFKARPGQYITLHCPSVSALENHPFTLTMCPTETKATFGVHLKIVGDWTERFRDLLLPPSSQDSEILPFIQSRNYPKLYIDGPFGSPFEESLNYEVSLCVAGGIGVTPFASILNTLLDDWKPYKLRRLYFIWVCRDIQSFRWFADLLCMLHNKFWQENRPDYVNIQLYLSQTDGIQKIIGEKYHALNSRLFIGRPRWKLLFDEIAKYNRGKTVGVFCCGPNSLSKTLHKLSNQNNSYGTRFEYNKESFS

[20] = target: NADPH oxidase 5 (Homo sapiens) (UniProt Q96PH1); assay: NOX5-dependent H2O2 signal modulators, primary screen, NOX inhibitor project, cell-based, HEK293-NOX5, Amplex Red fluorescence (AID 1161); details: HEK293-NOX5, ionomycin, 45 min, higher = more signal
Sequence of NADPH oxidase 5 (Homo sapiens) (Q96PH1 whole entry, looked up): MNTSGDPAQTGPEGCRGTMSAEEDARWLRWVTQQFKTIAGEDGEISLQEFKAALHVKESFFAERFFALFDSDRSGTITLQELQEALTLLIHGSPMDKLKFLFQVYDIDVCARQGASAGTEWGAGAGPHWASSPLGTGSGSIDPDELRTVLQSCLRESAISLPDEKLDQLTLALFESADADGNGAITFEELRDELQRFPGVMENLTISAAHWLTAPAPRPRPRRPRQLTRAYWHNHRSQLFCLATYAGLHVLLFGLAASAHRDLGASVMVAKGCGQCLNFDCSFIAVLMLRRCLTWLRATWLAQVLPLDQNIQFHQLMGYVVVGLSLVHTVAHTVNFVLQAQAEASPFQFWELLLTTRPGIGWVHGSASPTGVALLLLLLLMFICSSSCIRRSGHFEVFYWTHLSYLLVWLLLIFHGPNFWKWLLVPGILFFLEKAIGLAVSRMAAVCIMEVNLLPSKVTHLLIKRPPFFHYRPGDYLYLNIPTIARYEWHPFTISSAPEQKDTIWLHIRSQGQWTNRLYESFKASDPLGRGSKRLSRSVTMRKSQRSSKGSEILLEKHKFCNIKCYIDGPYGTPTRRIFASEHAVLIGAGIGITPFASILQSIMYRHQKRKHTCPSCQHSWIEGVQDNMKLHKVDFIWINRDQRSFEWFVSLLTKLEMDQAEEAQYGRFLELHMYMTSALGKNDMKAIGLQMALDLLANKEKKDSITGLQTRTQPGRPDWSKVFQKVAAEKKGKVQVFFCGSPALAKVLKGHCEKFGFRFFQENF

Structure (SMILES): CC[C@@H]1C=C(C(=O)O)[C@H](c2ccc(OC)cc2)N1S(=O)(=O)c1ccc(C)cc1
- composite z-score [1]: 0.0237
- z-score [2]: -1.09 (inactive)
- z-score [3]: 1.01 (inactive)
- z-score [4]: 0.0798 (inactive)
- z-score [5]: 0.0935 (inactive)
- composite z-score [6]: 0.114
- composite z-score [7]: -0.016
- composite z-score [8]: -0.579
- composite z-score [9]: 0.316
- composite z-score [10]: -0.236
- z-score [11]: -1.46 (inactive)
- composite z-score [12]: -0.0449
- z-score [13]: 0.785 (inactive)
- z-score [14]: 0.453 (inactive)
- z-score [15]: -0.51 (inactive)
- z-score [16]: 0.437 (inactive)
- z-score [17]: -0.458
- z-score [18]: 0.339 (inactive)
- z-score [19]: -0.517 (inactive)
- z-score [20]: -0.215

Structure (SMILES): C=CCC(OC(C)=O)[C@@H]1[C@@H](N(Cc2ccc(-c3ccccc3)cc2)C(=O)c2cccc3ccccc23)c2cc(OCCCO)ccc2N1C(=O)Cc1ccc(OC)cc1 (stereo not given in full)
- composite z-score [1]: 0.0948
- z-score [2]: -1.62 (inactive)
- z-score [3]: 0.0108 (inactive)
- z-score [4]: 0.498 (inactive)
- z-score [5]: -0.117 (inactive)
- composite z-score [6]: 0.0251
- composite z-score [7]: -0.0346
- composite z-score [8]: -0.476
- composite z-score [9]: 0.127
- composite z-score [10]: 0.586
- z-score [11]: -1.17 (inactive)
- composite z-score [12]: 0.568
- z-score [13]: 0.53 (inactive)
- z-score [14]: 0.525 (inactive)
- z-score [15]: 0.375 (inactive)
- z-score [16]: 0.211 (inactive)
- z-score [17]: -0.0451
- z-score [18]: -0.248 (inactive)
- z-score [19]: -0.0822 (inactive)
- z-score [20]: -2.28

Structure (SMILES): CN1C(=O)C2C(C1=O)C1C=C(CCCO)C2C(C2CC2)N1Cc1cccc(OC(F)(F)F)c1 (stereo not given)
- composite z-score [1]: -0.317
- z-score [2]: -0.591 (inactive)
- z-score [3]: 0.55 (inactive)
- z-score [4]: -0.348 (inactive)
- z-score [5]: 1.3 (inactive)
- composite z-score [6]: 0.851
- composite z-score [7]: -0.101
- composite z-score [8]: 1.03
- composite z-score [9]: 1.76
- composite z-score [10]: -0.525
- z-score [11]: -0.771 (inactive)
- composite z-score [12]: -0.295
- z-score [13]: 1.34 (inactive)
- z-score [14]: 0.505 (inactive)
- z-score [15]: 0.627 (inactive)
- z-score [16]: 0.402 (inactive)
- z-score [17]: -0.546
- z-score [18]: 0.561 (inactive)
- z-score [19]: 0.568 (inactive)
- z-score [20]: 1.2

Structure (SMILES): COC(=O)C(CC#Cc1ccc2c(c1)[C@]1(C(=O)N2)[C@H](C(=O)NC[C@H](O)c2ccccc2)[C@H]2C(=O)O[C@H](c3ccccc3)[C@H](c3ccccc3)N2[C@@H]1c1ccccc1OCCO)C(=O)OC
- composite z-score [1]: 0.649
- z-score [2]: -6.04 (inactive)
- z-score [3]: -1.21 (inactive)
- z-score [4]: -0.671 (inactive)
- z-score [5]: -0.276 (inactive)
- composite z-score [6]: 0.703
- composite z-score [7]: 0.0154
- composite z-score [8]: 0.326
- composite z-score [9]: 0.506
- composite z-score [10]: 1.32
- z-score [11]: 1.52 (inactive)
- composite z-score [12]: -0.0559
- z-score [13]: 4.2 (inactive)
- z-score [14]: 0.574 (inactive)
- z-score [15]: 0.725 (inactive)
- z-score [16]: -0.124 (inactive)
- z-score [17]: 1.46
- z-score [18]: 0.504 (inactive)
- z-score [19]: -0.421 (inactive)
- z-score [20]: -2.45

Structure (SMILES): O=C1C2C=CC(C(O)c3c(F)cccc3Cl)N(Nc3ccc([N+](=O)[O-])cc3)C2C(=O)N1c1ccccc1 (stereo not given)
- composite z-score [1]: 0.469
- z-score [2]: -1.39 (inactive)
- z-score [3]: -1.44 (inactive)
- z-score [4]: -0.0787 (inactive)
- z-score [5]: 0.329 (inactive)
- composite z-score [6]: 1.26
- composite z-score [7]: 0.142
- composite z-score [8]: 0.414
- composite z-score [9]: 1.03
- composite z-score [10]: 1.01
- z-score [11]: -0.262 (inactive)
- composite z-score [12]: 0.218
- z-score [13]: 30 (active)
- z-score [14]: 21 (active)
- z-score [15]: 2.34 (inactive)
- z-score [16]: 1.76 (inactive)
- z-score [17]: -0.24
- z-score [18]: -1.5 (inactive)
- z-score [19]: -2.29 (inactive)
- z-score [20]: -1.9

Structure (SMILES): CC(C)C(CO)N1C(=O)[C@@H]2C3C(=O)OCCC/C=C\[C@H]3OC23C=CCN(Cc2ccccc2)C(=O)[C@@H]13 (stereo not given in full)
- composite z-score [1]: 0.0204
- z-score [2]: -0.294 (inactive)
- z-score [3]: 2.31 (inactive)
- z-score [4]: 0.601 (inactive)
- z-score [5]: 0.312 (inactive)
- composite z-score [6]: -1.14
- composite z-score [7]: 0.0212
- composite z-score [8]: 0.662
- composite z-score [9]: 0.825
- composite z-score [10]: 0.855
- z-score [11]: 0.83 (inactive)
- composite z-score [12]: -0.0035
- z-score [13]: 1.12 (inactive)
- z-score [14]: 0.405 (inactive)
- z-score [15]: 1.12 (inactive)
- z-score [16]: 0.503 (inactive)
- z-score [17]: 0.186
- z-score [18]: 1.25 (inactive)
- z-score [19]: 0.838 (inactive)
- z-score [20]: 2.26

Structure (SMILES): C=CCOC(=O)[C@@H]1[C@H]2C(=O)O[C@H](c3ccccc3)[C@H](c3ccccc3)N2[C@H](c2ccc(OCCOC(=O)[C@H]3C[C@H]4C(=O)N[C@@H](CCCCN(C)C)C(=O)N4[C@H]3c3ccc(O)cc3)cc2)[C@@]12C(=O)Nc1ccc(I)cc12
- composite z-score [1]: 0.374
- z-score [2]: -1.29 (inactive)
- z-score [3]: -0.852 (inactive)
- z-score [4]: -0.118 (inactive)
- z-score [5]: 2.13 (inactive)
- composite z-score [6]: 0.433
- composite z-score [7]: 0.0895
- composite z-score [8]: 1.18
- composite z-score [9]: 0.9
- composite z-score [10]: 1.98
- z-score [11]: -1.09 (inactive)
- composite z-score [12]: 0.0313
- z-score [13]: -0.202 (inactive)
- z-score [14]: 0.422 (inactive)
- z-score [15]: 3.69 (inactive)
- z-score [16]: -0.116 (inactive)
- z-score [17]: -1.34
- z-score [18]: 1.6 (inactive)
- z-score [19]: 0.182 (inactive)
- z-score [20]: 0.946

Structure (SMILES): CC(C)C[C@@H]1NC(=O)[C@@]23C(=O)N[C@@H](Cc4ccccc4)C2[C@H](C)[C@@]2(C)O[C@H]2C3/C=C/C/C=C\CNC(=O)CNC1=O (stereo not given in full)
- composite z-score [1]: -0.0717
- z-score [2]: -1.91 (inactive)
- z-score [3]: 0.0738 (inactive)
- z-score [4]: -1.05 (inactive)
- z-score [5]: -0.767 (inactive)
- composite z-score [6]: 0.228
- composite z-score [7]: -0.179
- composite z-score [8]: -0.507
- composite z-score [9]: 0.939
- composite z-score [10]: 0.214
- z-score [11]: -0.815 (inactive)
- composite z-score [12]: -0.0832
- z-score [13]: 0.917 (inactive)
- z-score [14]: 0.0107 (inactive)
- z-score [15]: -0.023 (inactive)
- z-score [16]: 0.329 (inactive)
- z-score [17]: 0.208
- z-score [18]: 1.82 (inactive)
- z-score [19]: 1.2 (inactive)
- z-score [20]: -0.441
